# Results taken from PubChem BioAssay (EPA / NIEHS).
# Values joined by “and” are separate entries in the source; they are usually repeats but may differ in a detail not shown here. Equal values may be shown once. Some structures have more than one record in an assay (separate samples or runs), and their calls can disagree. Active and inactive are the calls of the source. The calls were made as follows: active = hit-call score of the fitted dose curve at least 0.9, where 1 is the maximum; inactive = score below 0.9.
# How the values were obtained:
# [1] = read-out: Matrix Metallopeptidase 1 (MMP1), MMP1 (gene 4312); experiment: BSK_BF4T_MMP1: BioMAP Diversity Plus: BF4T Assay for Matrix Metallopeptidase 1 (MMP1) Biomarker Activity (AID 2284270); conditions: primary human bronchial epithelial cells with fibroblasts
# Procedure, shortened: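 MMP-1 quantified by ELISA in primary human bronchial epithelial/dermal fibroblast co-cultures, 24 hours post-dosing, with DMSO as baseline; parallel sulforhodamine B staining (560 nm) tracks overt cytotoxicity.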
# [2] = read-out: Tissue plasminogen activator (tPA), PLAT (gene 5327); experiment: BSK_BF4T_tPA: BioMAP Diversity Plus: BF4T Assay for Tissue plasminogen activator (tPA) Biomarker Activity (AID 2284272); conditions: primary human bronchial epithelial cells with fibroblasts
# Procedure, shortened: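 tPA level quantified by ELISA at 24 h post-treatment in bronchial epithelial/dermal fibroblast co-cultures, gain of signal scored against DMSO baseline. Parallel cultures stained with 0.1% SRB (560 nm) to flag overt cytotoxicity.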
# [3] = read-out: Plasminogen Activator Inhibitor-1 (PAI1), SERPINE1 (gene 5054); experiment: BSK_BF4T_PAI1: BioMAP Diversity Plus: BF4T Assay for Plasminogen Activator Inhibitor-1 (PAI1) Biomarker Activity (AID 2284273); conditions: primary human bronchial epithelial cells with fibroblasts
# Procedure, shortened: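 PAI-1 levels quantified by ELISA 24 h post-dosing in bronchial epithelial cell plus dermal fibroblast cultures. Signal gain referenced to DMSO baseline. Sulforhodamine B total-protein staining of parallel wells checked cytotoxicity.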
# [4] = BSK_BF4T_SRB: Viability Assessment in the BioMAP Diversity Plus: BF4T Assay (AID 2284274); conditions: primary human bronchial epithelial cells with fibroblasts
# Procedure, shortened: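 Cytotoxicity measured as total protein: cells fixed with 10% TCA, stained with 0.1% SRB, read at 560 nm. Bronchial epithelial/dermal fibroblast co-culture, 24 h after dosing, with positive-direction fitting relative to DMSO.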
# [5] = read-out: urokinase Plasminogen Activator (uPA), PLAU (gene 5328); experiment: BSK_BF4T_uPA: BioMAP Diversity Plus: BF4T Assay for urokinase Plasminogen Activator (uPA) Biomarker Activity (AID 2284275); conditions: primary human bronchial epithelial cells with fibroblasts
# Procedure, shortened: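 uPA levels measured by ELISA at 24 hours in BF4T cultures (bronchial epithelial cells plus dermal fibroblasts) and compared with DMSO; cytotoxicity tracked in parallel cultures by sulforhodamine B staining.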
# [6] = read-out: Matrix Metallopeptidase 9 (MMP9), MMP9 (gene 4318); experiment: BSK_BF4T_MMP9: BioMAP Diversity Plus: BF4T Assay for Matrix Metallopeptidase 9 (MMP9) Biomarker Activity (AID 2284276); conditions: primary human bronchial epithelial cells with fibroblasts
# Procedure, shortened: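 MMP-9 levels were measured by ELISA after 24 h exposure of bronchial epithelial cell/dermal fibroblast co-cultures, with DMSO as baseline. Parallel cultures were stained with 0.1% SRB after TCA fixation, read at 560 nm, to flag overt cytotoxicity.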
# [7] = read-out: Interleukin-8 (IL8), CXCL8 (gene 3576); experiment: BSK_IMphg_IL8: BioMAP Diversity Plus: IMphg Assay for Interleukin-8 (IL8) Biomarker Activity (AID 2284277); conditions: primary human endothelial cells with macrophages
# Procedure, shortened: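 IL-8 levels were measured by ELISA 24 h after dosing in primary human venular endothelial cell–macrophage cultures, referenced to DMSO; parallel SRB staining monitored overt cytotoxicity.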
# [8] = read-out: Intercellular Adhesion Molecule 1 (ICAM1), ICAM1 (gene 3383); experiment: BSK_BE3C_ICAM1: BioMAP Diversity Plus: BE3C Assay for Intercellular Adhesion Molecule 1 (ICAM1) Biomarker Activity (AID 2284278); conditions: primary human bronchial epithelial cells;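 as to outcome: cell-surface ICAM-1 protein level quantified by ELISA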
# Procedure, shortened: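 ELISA read-out of ICAM-1 on human lung bronchial epithelial primary cells, 24 h post-dosing; positive-direction curve fit, DMSO = baseline. SRB total-protein staining of parallel cultures flagged overt cytotoxicity.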
# [9] = read-out: Interleukin-8 (IL8), CXCL8 (gene 3576); experiment: BSK_BE3C_IL8: BioMAP Diversity Plus: BE3C Assay for Interleukin-8 (IL8) Biomarker Activity (AID 2284280); conditions: primary human bronchial epithelial cells
# Procedure, shortened: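 Primary human bronchial epithelial cells (BE3C system) were exposed to test chemical for 24 h, and IL-8 levels were then measured by ELISA. Activity was fitted in the positive (gain-of-signal) direction against a DMSO negative-control baseline.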
# [10] = read-out: Epidermal growth factor receptor (EGFR), EGFR (gene 1956); experiment: BSK_BE3C_EGFR: BioMAP Diversity Plus: BE3C Assay for Epidermal growth factor receptor (EGFR) Biomarker Activity (AID 2284281); conditions: primary human bronchial epithelial cells
# Procedure, shortened: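 Human primary bronchial epithelial cells were exposed to compound for 24 h, and cell-surface EGFR was then quantified by ELISA. Activity was fitted in the positive direction against the DMSO vehicle baseline.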
# KRT18 (gene 3875) = experiment: BSK_BE3C_Keratin818: BioMAP Diversity Plus: BE3C Assay for Keratin 818 Biomarker Activity (AID 2284282); conditions: primary human bronchial epithelial cells
# Procedure, shortened: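 ELISA read-out of Keratin 8/18 in BE3C human bronchial epithelial cultures, 24 h post-dosing; positive-direction fit vs DMSO baseline.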
# [11] = read-out: Matrix Metallopeptidase 9 (MMP9), MMP9 (gene 4318); experiment: BSK_BE3C_MMP9: BioMAP Diversity Plus: BE3C Assay for Matrix Metallopeptidase 9 (MMP9) Biomarker Activity (AID 2284283); conditions: primary human bronchial epithelial cells
# Procedure, shortened: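 Human primary bronchial epithelial cells in the BE3C system were dosed with compound for 24 h. MMP-9 was measured by ELISA, and the positive-direction response was fitted relative to DMSO as baseline. Parallel SRB staining gauged cytotoxicity.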
# [12] = read-out: Plasminogen activator inhibitor-1 (PAI1), SERPINE1 (gene 5054); experiment: BSK_CASM3C_PAI1: BioMAP Diversity Plus: CASM3C Assay for Plasminogen activator inhibitor-1 (PAI1) Biomarker Activity (AID 2284284); conditions: primary human coronary artery smooth muscle cells
# [13] = read-out: Monocyte Chemoattractant Protein-1 (MCP1), CCL2 (gene 6347); experiment: BSK_hDFCGF_MCP1: BioMAP Diversity Plus: hDFCGF Assay for Monocyte Chemoattractant Protein-1 (MCP1) Biomarker Activity (AID 2284285); conditions: primary human foreskin fibroblasts
# Procedure, shortened: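 MCP-1 ELISA readout was taken 24 hours after dosing primary human dermal fibroblasts in the hDFCGF system, with DMSO as baseline. Parallel sulforhodamine B staining of total protein tracked overt cytotoxicity.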
# [14] = read-out: Vascular cell adhesion molecule 1 (VCAM1), VCAM1 (gene 7412); experiment: BSK_IMphg_VCAM1: BioMAP Diversity Plus: IMphg Assay for Vascular cell adhesion molecule 1 (VCAM1) Biomarker Activity (AID 2284286); conditions: primary human endothelial cells with macrophages
# Procedure, shortened: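 ELISA read-out of VCAM-1 on venular endothelial cell/macrophage co-cultures at 24 h post-treatment, with DMSO as baseline and positive-direction fitting. Parallel sulforhodamine B total-protein staining (560 nm) served as the overt cytotoxicity measure.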
# [15] = read-out: Intercellular Adhesion Molecule 1 (ICAM1), ICAM1 (gene 3383); experiment: BSK_hDFCGF_ICAM1: BioMAP Diversity Plus: hDFCGF Assay for Intercellular Adhesion Molecule 1 (ICAM1) Biomarker Activity (AID 2284287); conditions: primary human foreskin fibroblasts
# Procedure, shortened: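 ICAM-1 ELISA readout 24 h after dosing, DMSO as baseline, in human dermal foreskin fibroblast cultures. Cytotoxicity checked in parallel wells by SRB staining (0.1% SRB, 10% TCA fixation, 560 nm).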
# CD40, CD40 (gene 958) = experiment: BSK_IMphg_CD40: BioMAP Diversity Plus: IMphg Assay for CD40 Biomarker Activity (AID 2284288); conditions: primary human endothelial cells with macrophages
# Procedure, shortened: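 ELISA read-out of cell-surface CD40 at 24 h in human venular endothelial cell/macrophage co-cultures. Activity fitted in the positive direction against DMSO; parallel SRB staining (560 nm) gauges overt cytotoxicity.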
# [16] = read-out: TIMP metallopeptidase inhibitor 2 (TIMP2), TIMP2 (gene 7077); experiment: BSK_hDFCGF_TIMP2: BioMAP Diversity Plus: hDFCGF Assay for TIMP metallopeptidase inhibitor 2 (TIMP2) Biomarker Activity (AID 2284289); conditions: primary human foreskin fibroblasts
# Procedure, shortened: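 Primary human foreskin fibroblasts in the hDFCGF system, dosed for 24 h; TIMP-2 level measured by ELISA, fitted in the positive direction against DMSO; cytotoxicity checked in parallel by sulforhodamine B total protein staining.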
# [17] = read-out: Interferon-inducible T-cell alpha chemoattractant (ITAC), CXCL11 (gene 6373); experiment: BSK_BE3C_ITAC: BioMAP Diversity Plus: BE3C Assay for Interferon-inducible T-cell alpha chemoattractant (ITAC) Biomarker Activity (AID 2284279); conditions: primary human bronchial epithelial cells
# Procedure, shortened: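 Steps: dose human bronchial epithelial cells with chemical; incubate 24 h; measure I-TAC by ELISA; fit endpoint in positive direction against DMSO control. Cytotoxicity was checked in parallel cultures by SRB staining at harvest.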
# [18] = read-out: Matrix Metallopeptidase 3 (MMP3), MMP3 (gene 4314); experiment: BSK_BF4T_MMP3: BioMAP Diversity Plus: BF4T Assay for Matrix Metallopeptidase 3 (MMP3) Biomarker Activity (AID 2284271); conditions: primary human bronchial epithelial cells with fibroblasts
# Procedure, shortened: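 MMP-3 level read by ELISA after 24 h chemical exposure of bronchial epithelial cell/dermal fibroblast co-cultures, fitted upward relative to DMSO. Parallel cultures stained with 0.1% SRB after TCA fixation gauge overt cytotoxicity.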
smiles,measurement,setting,value
O=S(=O)(O)CCC(F)(F)C(F)(F)C(F)(F)C(F)(F)C(F)(F)C(F)(F)C(F)(F)C(F)(F)F,outcome,[1],inactive
same,outcome,[2],inactive
same,outcome,[3],inactive
same,outcome,[4],inactive
same,outcome,[5],inactive
same,outcome,[6],inactive
same,outcome,[7],inactive
same,outcome,[8],inactive
same,AC50,[9],20.4 µM (active)
same,outcome,[9],inactive
same,outcome,[10],inactive
same,outcome,KRT18 (gene 3875),inactive
same,outcome,[11],inactive
same,outcome,[12],inactive
same,outcome,[13],inactive
same,outcome,[14],inactive
same,AC50,[15],22.4 µM (active)
same,outcome,[15],inactive
same,AC50,"CD40, CD40 (gene 958)",20.9 µM (active)
same,outcome,"CD40, CD40 (gene 958)",inactive
same,outcome,[16],inactive
FC(F)(F)C(F)(F)C(F)(F)CC1CO1 (stereo not drawn),outcome,[1],inactive
same,outcome,[2],inactive
same,outcome,[3],inactive
same,outcome,[4],inactive
same,outcome,[5],inactive
same,outcome,[6],inactive
same,outcome,[7],inactive
same,outcome,[8],inactive
same,outcome,[17],inactive
same,outcome,[9],inactive
same,outcome,[10],inactive
same,outcome,KRT18 (gene 3875),inactive
same,outcome,[11],inactive
same,outcome,[12],inactive
same,outcome,[13],inactive
same,outcome,[14],inactive
same,outcome,[15],inactive
same,outcome,"CD40, CD40 (gene 958)",inactive
same,AC50,[16],1.97 µM (active)
same,outcome,[16],inactive
O=S(=O)(Cl)C(F)(F)C(F)(F)C(F)(F)C(F)(F)C(F)(F)C(F)(F)C(F)(F)C(F)(F)F,outcome,[1],inactive
same,AC50,[2],23.2 µM (active)
same,outcome,[2],inactive
same,AC50,[3],44.9 µM (active) and 44.6 µM (active)
same,AC50,[4],50.8 µM (active) and 46.8 µM (active)
same,AC50,[5],30 µM (active)
same,outcome,[5],inactive
same,AC50,[6],49.2 µM (active) and 47.7 µM (active)
same,AC50,[7],36.7 µM (active)
same,outcome,[7],inactive
same,AC50,[8],54.9 µM (active) and 54.8 µM (active)
same,AC50,[9],41.3 µM (active) and 21.5 µM (active)
same,AC50,[10],22.7 µM (active) and 30 µM (active)
same,AC50,KRT18 (gene 3875),46.7 µM (active)
same,outcome,KRT18 (gene 3875),inactive
same,AC50,[11],55.1 µM (active) and 55.2 µM (active)
same,outcome,[12],inactive
same,outcome,[13],inactive
same,outcome,[14],inactive
same,outcome,[15],inactive
same,outcome,"CD40, CD40 (gene 958)",inactive
same,outcome,[16],inactive
C=CC(=O)OCC(F)(F)C(F)(F)C(F)(F)C(F)(F)C(F)(F)C(F)(F)C(F)(F)C(F)F,outcome,[1],inactive
same,outcome,[18],inactive
same,outcome,[2],inactive
same,outcome,[3],inactive
same,outcome,[4],inactive
same,outcome,[5],inactive
same,outcome,[6],inactive
same,outcome,[7],inactive
same,outcome,[8],inactive
same,outcome,[9],inactive
same,outcome,[10],inactive
same,outcome,KRT18 (gene 3875),inactive
same,outcome,[11],inactive
same,outcome,[12],inactive
same,AC50,[13],6.81 µM (active)
same,outcome,[13],inactive
same,outcome,[14],inactive
same,AC50,[15],20.3 µM (active)
same,outcome,[15],inactive
same,outcome,"CD40, CD40 (gene 958)",inactive
same,outcome,[16],inactive
FC(F)(F)C(F)(F)C(F)(F)C(F)(F)C(F)(F)C(F)(F)C(F)(F)CCI,outcome,[1],inactive
same,outcome,[2],inactive
same,outcome,[3],inactive
same,outcome,[4],inactive
same,outcome,[5],inactive
same,outcome,[6],inactive
same,outcome,[7],inactive
same,outcome,[8],inactive
same,AC50,[9],0.662 µM (active)
same,outcome,[9],inactive
same,outcome,[10],inactive
same,outcome,KRT18 (gene 3875),inactive
same,outcome,[11],inactive
same,outcome,[12],inactive
same,outcome,[13],inactive
same,outcome,[14],inactive
same,outcome,[15],inactive
same,outcome,"CD40, CD40 (gene 958)",inactive
same,outcome,[16],inactive
